Measured values: the supplement of paper PMC8728848
Many of the other results were omitted from the sample, so the strongest signals are more common in it than they were.

Legend:
Assay in all cases: glycan array binding signal (z-score within array); higher = stronger binding
Settings in all cases: glycan notation: IUPAC condensed, linker removed
[1] = target: Fuc(a1-2)Gal(b1-3)GalNAc(b1-4)[Neu5Ac(a2-3)]Gal(b1-4)Glc
Outline: (§1)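 The binding signal is a Z-score computed within each array. Data were drawn from 3228 arrays in the Consortium for Functional Glycomics database, restricted to those with a known protein sequence. Scores were averaged over arrays of the same protein sequence at different concentrations or buffers, and over linkers, and negative values can be taken as non-binding.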

[2] = target: Fuc(a1-2)Gal(b1-4)GlcNAc(b1-3)Gal(b1-4)GlcNAc(b1-2)Man(a1-3)[Fuc(a1-2)Gal(b1-4)GlcNAc(b1-3)Gal(b1-4)GlcNAc(b1-2)Man(a1-6)]Man(b1-4)GlcNAc(b1-4)GlcNAc
Outline: as §1

[3] = target: Fuc(a1-2)Gal(b1-4)[Fuc(a1-3)]GlcNAc(b1-3)Gal(b1-4)[Fuc(a1-3)]GlcNAc(b1-3)Gal(b1-4)[Fuc(a1-3)]GlcNAc
Outline: as §1

[4] = target: Fuc(a1-2)[Gal(a1-3)]Gal(b1-4)GlcNAc(b1-3)GalNAc
Outline: as §1

[5] = target: Fuc(a1-2)[Gal(a1-3)]Gal(b1-4)GlcNAc(b1-3)[Fuc(a1-2)[Gal(a1-3)]Gal(b1-4)GlcNAc(b1-6)]GalNAc
Outline: as §1

[6] = target: Fuc(a1-2)[GalNAc(a1-3)]Gal(b1-4)GlcNAc(b1-2)Man
Outline: as §1

[7] = target: Fuc(a1-2)[GalNAc(a1-3)]Gal(b1-4)GlcNAc(b1-6)GalNAc
Outline: as §1

[8] = target: Fuc(a1-3)[Gal3S(b1-4)]GlcNAc6S
Outline: as §1

[9] = target: Fuc(b1-3)GlcNAc
Outline: as §1

[10] = target: Gal(a1-3)Gal(b1-4)GlcNAc
Outline: as §1

[11] = target: Gal(a1-4)Gal(b1-4)GlcNAc(b1-3)Gal(b1-4)Glc
Outline: as §1

[12] = target: Gal(b1-3)GalNAc(a1-3)[Fuc(a1-2)]Gal(b1-4)Glc
Outline: as §1

[13] = target: Gal(b1-3)GalNAc(a1-3)[Fuc(a1-2)]Gal(b1-4)GlcNAc
Outline: as §1

[14] = target: Gal(b1-3)GlcNAc(a1-3)Gal(b1-4)GlcNAc
Outline: as §1

[15] = target: Gal(b1-3)GlcNAc(b1-2)[Gal(b1-3)GlcNAc(b1-6)]Man(a1-6)[Gal(b1-3)GlcNAc(b1-2)Man(a1-3)]Man(b1-4)GlcNAc(b1-4)GlcNAc
Outline: as §1

[16] = target: Gal(b1-3)[Fuc(a1-4)]GlcNAc(b1-2)Man
Outline: as §1

[17] = target: Gal(b1-3)[Fuc(a1-4)]GlcNAc(b1-3)Gal(b1-3)[Fuc(a1-4)]GlcNAc
Outline: as §1

[18] = target: Gal(b1-4)Gal
Outline: as §1

[19] = target: Gal(b1-4)GalNAc(a1-3)[Fuc(a1-2)]Gal(b1-4)GlcNAc
Outline: as §1

[20] = target: Gal(b1-4)GlcNAc(b1-2)Man(a1-3)[Gal(b1-4)GlcNAc(b1-2)Man(a1-6)][GlcNAc(b1-4)]Man(b1-4)GlcNAc(b1-4)[Fuc(a1-6)]GlcNAc
Outline: as §1

[21] = target: Gal(b1-4)GlcNAc(b1-2)Man(a1-3)[GlcNAc(b1-4)][Gal(b1-4)GlcNAc(b1-2)Man(a1-6)]Man(b1-4)GlcNAc(b1-4)GlcNAc
Outline: as §1

[22] = target: Gal(b1-4)GlcNAc(b1-2)Man(a1-6)[GlcNAc(b1-2)Man(a1-3)]Man(b1-4)GlcNAc(b1-4)GlcNAc
Outline: as §1

[23] = target: Gal(b1-4)GlcNAc(b1-2)[Gal(b1-4)GlcNAc(b1-6)]Man(a1-6)[GlcNAc(b1-4)][Gal(b1-4)GlcNAc(b1-2)[Gal(b1-4)GlcNAc(b1-4)]Man(a1-3)]Man(b1-4)GlcNAc(b1-4)[Fuc(a1-6)]GlcNAc
Outline: as §1

[24] = target: Gal(b1-4)GlcNAc(b1-3)Gal(b1-4)GlcNAc(b1-2)[Gal(b1-4)GlcNAc(b1-3)Gal(b1-4)GlcNAc(b1-6)]Man(a1-6)[Gal(b1-4)GlcNAc(b1-3)Gal(b1-4)GlcNAc(b1-2)Man(a1-3)]Man(b1-4)GlcNAc(b1-4)[Fuc(a1-6)]GlcNAc
Outline: as §1

[25] = target: Gal(b1-4)GlcNAc(b1-3)GalNAc
Outline: as §1

[26] = target: Gal3S(b1-3)GalNAc
Outline: as §1

[27] = target: Gal4S(b1-4)GlcNAc
Outline: as §1

[28] = target: Gal6P(b1-4)GlcNAc
Outline: as §1

[29] = target: GalNAc(b1-4)GlcNAc6S
Outline: as §1

[30] = target: Glc(a1-4)Glc
Outline: as §1

B1: SSR2 (Sclerotium rolfsii) (protein)
chain: MVYKITVRVYQTNPDAFFHPVEKTVWKYANGGTWSITDDQHVLTMGGSGTSGTLRFHADNGESFTATFGVHNYKRWCDIVTNLAADETGMVINQQYYSQKNREEARERQLSNYQVKNAKGRNFQIVYTEAEGNDLHANLIIG
glycan array binding signal (z-score) [1]: -0.282 | glycan array binding signal (z-score) [2]: -0.273 | glycan array binding signal (z-score) [3]: -0.294 | glycan array binding signal (z-score) [4]: -0.285 | glycan array binding signal (z-score) [5]: -0.277 | glycan array binding signal (z-score) [6]: -0.275 | glycan array binding signal (z-score) [7]: -0.297 | glycan array binding signal (z-score) [8]: -0.279 | glycan array binding signal (z-score) [9]: -0.269 | glycan array binding signal (z-score) [10]: -0.292 | glycan array binding signal (z-score) [11]: -0.285 | glycan array binding signal (z-score) [12]: 3.93 | glycan array binding signal (z-score) [13]: 2.96 | glycan array binding signal (z-score) [14]: -0.278 | glycan array binding signal (z-score) [15]: -0.286 | glycan array binding signal (z-score) [16]: -0.286 | glycan array binding signal (z-score) [17]: -0.272 | glycan array binding signal (z-score) [18]: -0.288 | glycan array binding signal (z-score) [19]: -0.279 | glycan array binding signal (z-score) [20]: -0.287 | glycan array binding signal (z-score) [21]: -0.259 | glycan array binding signal (z-score) [22]: 3.34 | glycan array binding signal (z-score) [23]: -0.266 | glycan array binding signal (z-score) [24]: -0.229 | glycan array binding signal (z-score) [25]: -0.281 | glycan array binding signal (z-score) [26]: 4.27 | glycan array binding signal (z-score) [27]: -0.297 | glycan array binding signal (z-score) [28]: -0.287 | glycan array binding signal (z-score) [29]: -0.294 | glycan array binding signal (z-score) [30]: -0.262
